This note sets out measurements from PubChem BioAssay AID2669 (National Center for Advancing Translational Sciences (NCATS), 2010).

Where “and” joins values, the source holds several entries; their conditions need not be identical. Identical values can stand only once. Records with an inconclusive call do not appear. Unmarked numbers belong to inactive results. Calls of active or inactive are those of the source. The call rests on the fitted dose curve; in most records, active means well fitted inhibition curve with a large enough effect; inconclusive means small, poorly fitted or top-dose-only effect, or effect the other way; inactive means flat fitted curve, though single readings scatter.

This assay can be described thus: qHTS Assay Multiplex Screening to Identify Dual Action Probes in a Cell Model of Huntington: Cytoprotection (Protease relase). As to conditions: PC12 HttQ103 cells, Cytotox-Glo protease release, 40 h; series mostly up to 46.1 µM; activity change, negative = inhibition: at the top concentration. The source says:
NIH Chemical Genomics Center [NCGC]
NIH Molecular Libraries Probe Production centers Network [MLPCN]
Assay Submitter (PI): Wei Zheng
Huntington's disease is a neurodegenerative disorder caused by a trinucleotide repeat expansion in Exon 1 of the Huntingtin gene. The CAG trinucleotide encodes glutamine and polyglutamine expansions cause cell death in selective areas of the brain. Huntington polyglutamine repeats have the tendency to form aggregates which are observable in later stages of the disease. The exact nature of the aggregates, whether toxic, protective, or insignificant, is unclear.
A stable PC12 cell line containing a gene fusion of Exon 1 of the Huntingtin gene linked to GFP under the control of the inducible ecdysone promoter were used as the cell-based model of Huntington Disease for high throughput screening. Exon 1 of the Huntingtin gene contained an expansion of 103 polyglutamines (Q103) which, when expressed, caused cell death and distinct, bright GFP aggregates. The amount of cell death and the size and intensity of GFP aggregates increased over time and induction level. In the primary screen, cell death were quantified with a measurement of ATP content in the cells. A maximal 40-50% of cell death was observed when the Huntington gene was induced in this cell line.
We optimized this assay in a homogeneous 1536 well format. A quantitative high throughput screen (qHTS) was conducted on the PC12 cells which were induced to express the toxic fusion construct. Small molecules which prevented cell death were considered hits, and were further studied. The present assay is an alternate assay for cytoprotection using Promega's Cytotox-Glo reagent.
PC12 cells stably containing a construct with an ecdysone inducible promoter expressing GFP fused to the exon 1 of HTTQ103 (Huntington protein which containing a 103 ployglutamine expansion) were used.
NCGC Assay Protocol Summary:
Sequence, Parameter, Description
1, Reagent, 5 uL 1500 cells/well 1536 TC treated White clear bottom plate
2, Compound, 23 nL Tebufenozide inducer (100 nM final) to all columns
3, Compound, 23 nL 40 uM to 0.5 nM Libraries
5, Reagent, 2 ul Promega's Cytotox-Glo assay reagent
6, Detector, 4 sec integration with a Viewlux Luminescent
Media consisted of phenol red free DMEM + 5% equine serum (Hyclone # SH30072.03 ), 5% supplemented Bovine Calf Serum (Hyclone # SH30074.03 ), 1x pen/strep, no G418
For orientation: Quantitative high-throughput screening tests each substance at several concentrations.
In the case of `Cc1[nH]nc2c1C(c1cccc(O)c1)C1=C(CC(C)(C)CC1=O)N2` (stereo not given), the “activity change, negative = inhibition” value is 3.18%.
The same measure, in the same setting: for `COc1cc(NC(=O)COC(=O)[C@@H]2CCCN2S(=O)(=O)c2ccc(Cl)cc2)cc(OC)c1OC` the value was 11.8%; for `C[C@]12CC[C@@H]3c4ccc(OC(=O)c5ccccc5)cc4CC[C@H]3[C@@H]1CC[C@@H]2O`, 9.1%.
The same measure, in the same setting: for `Cc1noc(C)c1COC(=O)Cc1ccc(Cl)cc1` the value was 3.72%; for `c1csc(-c2cn3c(n2)SCC3)c1`, -24.7%; for `CCCCCCCCNc1ncnc2ccccc12`, 27%.
On the same count and under the same terms, for `COC(=O)c1ccc(NC(=O)CN2C(=O)CSC2=O)cc1` the value was -28.9%.
Turning to `O=C(O)CCN1C(=O)/C(=C\c2ccc(-c3nc4ccccc4s3)o2)SC1=S`, the Potency was 5.62 µM (active).
Consider `O=C1Cc2c([nH]c3ccc(Br)cc23)-c2ccccc2N1`, for which the Potency was 2.24 µM (active) and 3.55 µM (active).
The same measure, in the same setting: for `Cn1nnnc1Sc1ncnc2scc(Br)c12` the value was 7.94 µM (active); for `Cn1nnnc1Sc1ncnc2scc(-c3ccc(C#N)cc3)c12`, 8.91 µM (active); for `Cn1nnnc1Sc1ncnc2scc(-c3cccc(Cl)c3)c12`, 11.2 µM (active).
Still for that read-out and setting: for `COc1cccc(-c2csc3ncnc(Sc4nnnn4C)c23)c1` the value was 7.08 µM (active); for `Cc1ccc(-n2ncc(Br)c(Br)c2=O)cc1`, 12.6 µM (active).
Take `N#CCSc1nc2ccc(N3CCCCC3)cc2c(=O)n1Cc1ccccc1`: the Potency was 22.4 µM (active).
Regarding `COc1ccc(-c2[nH]ncc2-c2ccc3c(c2)OCCO3)c(O)c1`, the Potency was 15.8 µM (active).
Consider `Cn1nnnc1Sc1ncnc2scc(-c3cc4ccccc4o3)c12`, for which the Potency was 7.08 µM (active).
On the same count and under the same terms, for `CCOC(=O)N1CCN(C(=O)CSCC(=O)Nc2nc(-c3ccc(-c4ccccc4)cc3)cs2)CC1` the value was 3.16 µM (active).
As for `Cn1nnnc1Sc1ncnc2scc(I)c12`, the Potency is 11.2 µM (active).
For the compound `COC(=O)C(O)(CC(=O)Nc1ccc(OC(F)(F)F)cc1)C(F)(F)F` (stereo not given), the “activity change, negative = inhibition” value was -8.73%.
`Cn1nnnc1Sc1ncnc2scc(-c3cccc([N+](=O)[O-])c3)c12`: the Potency is 12.6 µM (active).
In the case of `NCCCCCc1cnc[nH]1`, the “activity change, negative = inhibition” value is 5.49%.
On to `Cn1nnnc1Sc1ncnc2scc(-c3ccc[nH]3)c12`, for which the Potency is 8.91 µM (active).
On the same count and under the same terms, for `COc1ccc2cc3cc(C(=O)NCc4ccco4)oc3nc2c1` the value was 1 µM (active); for `N#Cc1c(C(F)(F)F)cc(-c2ccc(Cl)cc2)[nH]c1=O`, 4.47 µM (active).
Consider `Cc1cc(C)nc(Sc2nc(C)nc3c2oc2ccccc23)n1`, for which the “activity change, negative = inhibition” value is -11.1%.
`N#Cc1c(C(F)(F)F)cc(-c2cccc(Cl)c2)[nH]c1=O`: the Potency is 2.51 µM (active).
Consider `NC(=O)C1CCN(CCC(=O)Nc2ccc(Br)cc2)CC1`, for which the “activity change, negative = inhibition” value is -9%.
On the same count and under the same terms, for `CCOC(=O)c1sc2nc(N3CCOCC3)c3c(c2c1N)CC(C)(C)N(C)C3` the value was 10%.
Still for that read-out and setting: for `Cc1ccccc1N=C(N)Nc1ccccc1C` the value was 0.765%.
Consider `COC(=O)CNC(=O)C1CCN(C(=O)OCc2ccccc2)CC1`, for which the Potency was 1.41 µM (active).
For the compound `CCC(=O)O[C@]1(C(=O)CCl)[C@@H](C)C[C@H]2[C@@H]3CCC4=CC(=O)C=C[C@]4(C)[C@@]3(F)[C@@H](O)C[C@@]21C`, the “activity change, negative = inhibition” value was 2.63%.
Same read-out and setting: for `CC(=O)Nc1ccc(S(=O)(=O)N2CCSC2c2ccccc2)cc1` (stereo not given) the value was 0.578%.
Regarding `CCOC(=O)c1noc(C)c1C(=O)Nc1cccc(F)c1`, the Potency was 7.08 µM (active).
For the compound `CN1C(=O)NC(NC(=O)c2cccs2)(C(F)(F)F)C1=O` (stereo not given), the “activity change, negative = inhibition” value is -6.9%.
Still for that read-out and setting: for `CS(=O)(=O)c1ccc([C@H](O)[C@H](CO)NC(=O)C(Cl)Cl)cc1` the value was -5.82%.
Consider `COc1ccc(-c2csc3ncnc(Sc4nnnn4C)c23)cc1`, for which the Potency is 11.2 µM (active).
For the compound `NC(=O)c1sc2nccc(Nc3ccccc3)c2c1N`, the “activity change, negative = inhibition” value was -13.6%.
With `CC(C(=O)O)c1ccc(N2Cc3ccccc3C2=O)cc1` (stereo not given), the Potency was 2.24 µM (active).
Take `O=C(Nc1ccccc1)C1=C(O)CC(c2ccco2)CC1=Nc1ccccc1` (stereo not given): the “activity change, negative = inhibition” value was -8.66%.
